Screening results from PubChem BioAssay.
TROY signal inh: blocks TROY-dependent signaling in reporter cells; 360,000 compounds, 0.98% hits; inhibition, % at 10 µM; Q293 LMP1-TROYcd NF-kB luciferase reporter, 4 h;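 active means compounds whose plate-normalised and pattern-corrected inhibition of the luciferase reporter signal at the single screening dose is 50% or more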
MITF TRPM1 inh: inhibitors of MITF-driven TRPM1 promoter in melanoma cells | 330,000 compounds, 0.83% hits | SK-MEL-5 TRPM1 promoter luciferase, 24 h | inhibition, % at 12.5 µM;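 active means mean inhibition across replicates of 60% or more, whatever share of single replicates reaches that level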
HIF-2a block: blocks HIF-2a reporter activity; 786-0 RCC cells HIF-2a reporter, luciferase luminescence, overnight; inhibition, % at 18.8 µM; 360,000 compounds, 0.72% hits;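 active means inhibition of the luminescence signal of 40% or more relative to plate controls, in a single-dose primary screen at 18.75 µM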
LMP1 NFkB inh: reduces LMP1-driven NF-kappaB luciferase signal; 350,000 compounds, 0.69% hits; inhibition, % at 12.5 µM; LMP1-induced NF-kappaB luciferase reporter cells, luminescence; in the data active means inhibition above about 41%
Shn3 inh set2: reduces Shn3 3'UTR luciferase signal in osteoblasts; inhibition, % at 12.5 µM; Clone20 osteoblast Shn3 3'UTR firefly luciferase, 24 h; AID 588674; 360,000 compounds, 0.52% hits;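 active means mean inhibition of at least 75% with every replicate also reaching 75%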
TWEAK-Fn14 inh: inhibitors of TWEAK-Fn14 interaction signaling. TWEAK-stimulated Fn14 reporter cells, luciferase luminescence, 8 h. inhibition, % at 10 µM. 360,000 compounds, 2% hits. AID 1159606; in the data active means inhibition above about 50%
Large screens that a line does not name were inactive. Only some compounds are listed: those with a hit (about 3.4% of all), similar ones and a draw of the others.

CSC[C@H]1CN(CCc2ccccc2)C(=O)[C@@H]1CC(=O)Nc1ccc(Br)cc1	none (no result: MITF TRPM1 inh)
CC(CN1CC(=O)NC(=O)C1)N1CC(=O)NC(=O)C1 (stereo unspecified)	none (no result: MITF TRPM1 inh)
COc1ccc2cc(C(=O)NCc3ccccc3)c(=Nc3ccc(C(=O)O)cc3)oc2c1	TWEAK-Fn14 inh 58.9
O=C(Nc1nc(-c2cccs2)cs1)c1ccc(S(=O)(=O)N2CCCC2)cc1	TROY signal inh 65.6, TWEAK-Fn14 inh 92.6
CCOc1ccc(/C=C2\CCc3ccccc3C2=O)cc1	TROY signal inh 70, TWEAK-Fn14 inh 90
COc1ccc(N=Cc2ccc[nH]2)cc1	TROY signal inh 63, TWEAK-Fn14 inh 87
COc1cc(-c2cnc3c(NC=O)cc(-c4ccc(N5CCN(C)CC5)cc4)cn23)cc(OC)c1OC	none (no result: MITF TRPM1 inh, LMP1 NFkB inh)
CC(C)(C)C(=O)Nc1ccc(-c2cn3ccsc3n2)cc1	TWEAK-Fn14 inh 74.1
COc1ccc(C(=O)N2CCOC2CNC(=O)C(=O)NCc2ccccc2)cc1 (stereo unspecified)	none (no result: MITF TRPM1 inh)
CC(C)c1ccc(NC(=O)Nc2nc(C(N)COCc3ccccc3)cs2)cc1 (stereo unspecified)	Shn3 inh set2 93 (no result: MITF TRPM1 inh, LMP1 NFkB inh)
CCOC(=O)c1c(-c2ccccc2)csc1NC(=O)CSc1nc(C)cc(C)n1	none
Cc1nc2ccccn2c1C(=O)N/N=C/c1ccc([N+](=O)[O-])o1	MITF TRPM1 inh 69
Oc1c(Cl)cc(CN2CCOCC2)c2cccnc12	Shn3 inh set2 90.3
CCC(C)[C@H]1CNC(=S)N1CCc1cc(C(F)(F)F)cc(C(F)(F)F)c1 (stereo partly specified)	Shn3 inh set2 97
C[C@H](CO)N1C[C@H](C)[C@H](CN(C)C(=O)Nc2cccc(C(F)(F)F)c2)OCc2cnnn2CCCC1=O	none (no result: MITF TRPM1 inh)
COc1ccc(NC(=O)COC(=O)CCC2CCCC2)c(OC)c1	none
O=C(c1ccc(F)cc1)N1CCN(C2=NS(=O)(=O)c3ccccc32)CC1	none
C/C(=N\NC(=O)c1ccc(Cl)cc1)c1ccccn1	none
CCCCSc1nc(C)cc(SCC(=O)N/N=C/c2cccc(OC)c2O)n1	TWEAK-Fn14 inh 103 (no result: TROY signal inh)
O=C(Oc1c(CN2CCOCC2)cc(Cl)c2cccnc12)c1ccccc1F	MITF TRPM1 inh 68.5
COc1ccc(NS(=O)(=O)c2ccc(N/N=C(\C)c3ccncc3)c([N+](=O)[O-])c2)cc1	TWEAK-Fn14 inh 74
Cc1ccnc(Nc2nc(-c3ccc(F)cc3)cs2)c1	TROY signal inh 58.8
COc1ccc(NC(=O)COc2coc(CN3CCN(c4ccccc4)CC3)cc2=O)cc1	none
Cc1cc2nc(-c3ccc(SCC(=O)Nc4nccs4)nc3)[nH]c2cc1C	MITF TRPM1 inh 74
CC(=O)Nc1cccc(-c2cc(NC(C)=O)c3ncc(-c4ccc(F)cc4)n3c2)c1	TROY signal inh 91, TWEAK-Fn14 inh 100 (no result: MITF TRPM1 inh, LMP1 NFkB inh)
O=S(=O)(Nc1ccc(Cl)cc1NS(=O)(=O)c1ccccc1)c1ccccc1	TROY signal inh 50.6
C(=C\c1ccc2ccccc2n1)/c1ccccc1	TROY signal inh 57, TWEAK-Fn14 inh 74
Cc1cc(NC(=O)CCCSc2nc(-c3ccco3)cc(C(F)(F)F)n2)n(-c2ccccc2)n1	TWEAK-Fn14 inh 61.6 (no result: TROY signal inh)
CCN1C(=O)CC2CCCC1C2 (stereo unspecified)	Shn3 inh set2 95.4
COc1ccccc1N(C(=O)c1snc(C(N)=O)c1N)C(C(=O)NC1CCCCC1)c1cccc(OC)c1OC (stereo unspecified)	none
Cc1nc2c(OCc3ccc(F)cc3)cccn2c1N(C)C(=O)CCC1CCCC1	none (no result: MITF TRPM1 inh, LMP1 NFkB inh)
COc1ccc(CCNC2=C(Cl)C(=O)N(CCc3ccc(OC)c(OC)c3)C2=O)cc1OC	TWEAK-Fn14 inh 51
OCC1OC(n2nc3ccccc3n2)C(O)C(O)C1O (stereo unspecified)	none
CCc1cccc(NC(=S)Nc2cccc3ccccc23)c1	TROY signal inh 52.2
CC(=O)N/C(=C\c1ccccc1)C(=O)OCC(=O)Nc1cc(S(=O)(=O)N(C)C)ccc1Cl	none
CCc1noc(C)c1C(=O)Nc1nc(-c2ccc(OC)c(OC)c2)cs1	none
CCCCn1c(N)c(N(CC(C)C)C(=O)c2ccc(S(=O)(=O)N3CCCCC3)cc2)c(=O)[nH]c1=O	none
Cc1cc(C(=O)COC(=O)c2cccnc2Cl)c(C)n1C	TWEAK-Fn14 inh 75.8
CCc1nc2c(OCc3cccc(Cl)c3)cccn2c1N(C)C(=O)c1ccc(OC)cc1	none (no result: MITF TRPM1 inh, LMP1 NFkB inh)
COc1ccc(C(=O)N2CCN(c3ccccc3OC)CC2)cc1	none
O=C(C1CCN(c2ncnc3c2nc2n3CCCCC2)CC1)N1CCN(c2cccc(Cl)c2)CC1	TWEAK-Fn14 inh 54.1
CCc1nnc(NC(=O)CSc2ccc(-c3nc4ccc(C)cc4[nH]3)cn2)s1	none
CN(C)c1cccc(CNC(=O)c2csc([C@H]3C[C@H](O)[C@@H](CO)O3)n2)c1	none (no result: MITF TRPM1 inh, LMP1 NFkB inh)
Oc1c(Cl)cc(Cl)c(Cl)c1CN1CCOCC1	none
CCN(CC)S(=O)(=O)c1ccc(/C=C/C(=O)Nc2ccc(Br)cc2F)cc1	TWEAK-Fn14 inh 74
CCOC(=O)CSc1nc2sc3c(c2c(=O)n1-c1ccccc1)CCN(C(C)C)C3	TWEAK-Fn14 inh 83.7
CCn1cc(/C=C/c2cc[n+](C)cc2)c2ccccc21	none
CCCOc1ccc(Cl)cc1/C=C1/C(=O)ON=C1C	none
OC(CNCCc1ccc(Cl)cc1)COc1ccc2ccccc2c1 (stereo unspecified)	none
FC(F)(F)c1nc(-c2cccnc2)ncc1-c1nnnn1-c1ccccc1	none
O=C(Nc1ccncc1)c1cncc(Br)c1	none
Oc1c(CN2CCc3ccccc3C2)cc(Cl)c2cccnc12	MITF TRPM1 inh 75.1, LMP1 NFkB inh 84.9, Shn3 inh set2 86.8
CN1c2ccccc2C(C)(C)C12C=Nc1c(ccc3ccccc13)O2 (stereo unspecified)	TROY signal inh 70.5, TWEAK-Fn14 inh 71.4
COCCNC(=O)Cn1nc(-c2ccccc2F)ccc1=O	TWEAK-Fn14 inh 50.6
CCNC(=O)C1(C)CCCN1C(=O)c1ccc(-c2ccccc2)cc1 (stereo unspecified)	none (no result: MITF TRPM1 inh, LMP1 NFkB inh)
CCOc1ccc(NC(=S)Nc2cccc3ccccc23)cc1	TWEAK-Fn14 inh 67.5
Cc1nc(N)sc1-c1csc(Nc2ccccn2)n1	none
CC(=O)[C@H]1CC[C@H]2[C@@H]3CCC4=CC(=O)CC[C@]4(C)[C@H]3CC[C@]12C	none
